Experimental data taken from publication PMC7862700, “An all-to-all approach to the identification of sequence-specific readers for epigenetic DNA modifications on cytosine”.

Key:
Test in all cases: DAPPL (digital affinity profiling via proximity ligation, sequencing); 10 mM Tris-HCl pH 7.5, 50 mM NaCl, 1 mM DTT, 4% glycerol, room temperature, 30 min; GST-TFs on glutathione beads, 16-mer random dsDNA library, 0.1% formaldehyde crosslink after washing; high values mean tight binding
Conditions in all cases: protein: recombinant; tags: N-terminal GST; dsDNA, one strand shown
[1] = biological target: ETV5 (Homo sapiens, UniProt P41161 1-510)
Summary of the method: (§1)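 GST fusions of human transcription factors were expressed in yeast and captured with glutathione beads. Once given DNA barcodes and pooled alongside a tag-only sample, they were incubated for 30 min at room temperature with 200 nmole of a random double-stranded 16-mer DNA library in Tris/NaCl/DTT/glycerol buffer, then washed, crosslinked (0.1% formaldehyde), proximity-ligated, PCR-amplified and sequenced on an Illumina NextSeq500. The binding signal of each hexamer is its read frequency for a factor divided by its frequency for the tag-only sample.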

[2] = biological target: ELF4 (Homo sapiens, UniProt Q99607 1-663)
Summary of the method: as §1

[3] = biological target: T1, ELF3 (Homo sapiens, UniProt P78545 1-371)
T1 sequence: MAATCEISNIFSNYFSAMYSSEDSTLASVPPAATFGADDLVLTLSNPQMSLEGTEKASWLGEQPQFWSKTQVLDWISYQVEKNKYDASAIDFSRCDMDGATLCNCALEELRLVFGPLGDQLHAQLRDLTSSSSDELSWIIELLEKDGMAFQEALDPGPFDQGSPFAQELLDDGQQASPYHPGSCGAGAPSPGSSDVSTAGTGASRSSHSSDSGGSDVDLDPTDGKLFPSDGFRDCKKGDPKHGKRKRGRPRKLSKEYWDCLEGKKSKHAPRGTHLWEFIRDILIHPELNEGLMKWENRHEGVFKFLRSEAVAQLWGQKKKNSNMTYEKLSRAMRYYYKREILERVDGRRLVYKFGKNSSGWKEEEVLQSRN
Summary of the method: as §1

[4] = biological target: T2, ETV7 (Homo sapiens, UniProt Q9Y603 1-341)
T2 sequence: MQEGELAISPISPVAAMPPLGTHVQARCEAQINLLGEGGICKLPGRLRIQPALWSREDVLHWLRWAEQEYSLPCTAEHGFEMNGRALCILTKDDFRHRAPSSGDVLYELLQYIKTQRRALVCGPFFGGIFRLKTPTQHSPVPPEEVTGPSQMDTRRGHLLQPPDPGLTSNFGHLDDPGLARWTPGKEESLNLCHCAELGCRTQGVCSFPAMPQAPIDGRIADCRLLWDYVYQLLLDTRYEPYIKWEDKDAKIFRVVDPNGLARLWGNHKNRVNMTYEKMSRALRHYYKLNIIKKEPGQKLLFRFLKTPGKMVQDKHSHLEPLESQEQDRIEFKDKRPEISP
Summary of the method: as §1

[5] = biological target: T3, ELK1 (Homo sapiens, UniProt P19419 1-428)
T3 sequence: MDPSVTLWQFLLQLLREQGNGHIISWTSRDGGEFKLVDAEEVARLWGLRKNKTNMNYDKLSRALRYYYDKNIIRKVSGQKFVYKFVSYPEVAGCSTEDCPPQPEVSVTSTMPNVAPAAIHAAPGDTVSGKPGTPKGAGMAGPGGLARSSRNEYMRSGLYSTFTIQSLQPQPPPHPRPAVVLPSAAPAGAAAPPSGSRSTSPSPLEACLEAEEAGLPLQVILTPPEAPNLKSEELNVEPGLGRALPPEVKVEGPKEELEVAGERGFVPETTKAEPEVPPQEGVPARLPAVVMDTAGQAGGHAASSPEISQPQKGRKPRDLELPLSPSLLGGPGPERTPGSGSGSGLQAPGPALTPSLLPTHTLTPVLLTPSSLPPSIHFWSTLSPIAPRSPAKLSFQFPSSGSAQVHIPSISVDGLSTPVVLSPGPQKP
Summary of the method: as §1

[6] = biological target: T4, ERG (Homo sapiens, UniProt P11308 1-479)
T4 sequence: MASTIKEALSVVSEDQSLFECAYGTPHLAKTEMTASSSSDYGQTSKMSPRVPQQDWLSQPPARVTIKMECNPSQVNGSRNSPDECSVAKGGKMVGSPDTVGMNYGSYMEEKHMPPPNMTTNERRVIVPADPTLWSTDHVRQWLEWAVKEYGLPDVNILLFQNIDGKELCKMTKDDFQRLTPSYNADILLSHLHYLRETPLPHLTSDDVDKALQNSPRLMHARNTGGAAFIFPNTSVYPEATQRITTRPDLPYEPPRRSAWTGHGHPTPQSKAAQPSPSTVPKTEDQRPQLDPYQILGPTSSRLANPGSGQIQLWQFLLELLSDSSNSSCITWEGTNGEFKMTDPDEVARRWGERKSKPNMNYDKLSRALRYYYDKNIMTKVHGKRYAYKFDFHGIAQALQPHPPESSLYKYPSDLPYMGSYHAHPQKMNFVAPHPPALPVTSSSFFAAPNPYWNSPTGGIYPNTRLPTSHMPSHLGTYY
Summary of the method: as §1

[7] = biological target: ELF1 (Homo sapiens, UniProt P32519 1-619)
Summary of the method: as §1

[8] = biological target: T5, EHF (Homo sapiens, UniProt Q9NZC4 1-300)
T5 sequence: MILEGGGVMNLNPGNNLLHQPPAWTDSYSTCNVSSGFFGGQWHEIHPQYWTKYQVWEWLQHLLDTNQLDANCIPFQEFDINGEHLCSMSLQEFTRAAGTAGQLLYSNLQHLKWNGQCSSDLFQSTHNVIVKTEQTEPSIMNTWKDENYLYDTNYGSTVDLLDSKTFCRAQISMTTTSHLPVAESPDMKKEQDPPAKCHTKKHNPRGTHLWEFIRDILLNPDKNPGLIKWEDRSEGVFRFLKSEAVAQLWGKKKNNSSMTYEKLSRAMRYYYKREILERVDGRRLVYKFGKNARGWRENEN
Summary of the method: as §1

[9] = biological target: SPIB (Homo sapiens, UniProt Q01892 1-262)
Summary of the method: as §1

[10] = biological target: T6, ELK3 (Homo sapiens, UniProt P41970 1-407)
T6 sequence: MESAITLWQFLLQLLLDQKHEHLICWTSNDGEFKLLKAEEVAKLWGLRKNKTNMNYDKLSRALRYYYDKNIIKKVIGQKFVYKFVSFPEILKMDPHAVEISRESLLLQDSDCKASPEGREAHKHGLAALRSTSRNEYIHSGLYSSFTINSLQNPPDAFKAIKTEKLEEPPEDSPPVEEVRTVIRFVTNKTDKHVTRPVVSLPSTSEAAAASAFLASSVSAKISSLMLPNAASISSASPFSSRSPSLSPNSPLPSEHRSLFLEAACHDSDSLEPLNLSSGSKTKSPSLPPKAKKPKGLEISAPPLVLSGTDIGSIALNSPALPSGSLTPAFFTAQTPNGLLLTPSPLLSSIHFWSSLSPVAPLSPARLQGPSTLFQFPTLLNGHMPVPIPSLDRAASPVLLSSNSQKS
Summary of the method: as §1

[11] = biological target: T7, FEV (Homo sapiens, UniProt Q99581 1-238)
T7 sequence: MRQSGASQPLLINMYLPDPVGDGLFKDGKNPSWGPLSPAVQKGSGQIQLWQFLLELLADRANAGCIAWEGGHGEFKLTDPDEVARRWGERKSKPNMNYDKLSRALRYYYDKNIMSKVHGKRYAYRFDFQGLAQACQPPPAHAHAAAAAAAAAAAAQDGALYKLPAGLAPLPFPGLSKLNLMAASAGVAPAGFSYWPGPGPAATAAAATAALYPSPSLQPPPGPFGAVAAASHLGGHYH
Summary of the method: as §1

[12] = biological target: T8, ELK4 (Homo sapiens, UniProt P28324-2 1-405)
T8 sequence: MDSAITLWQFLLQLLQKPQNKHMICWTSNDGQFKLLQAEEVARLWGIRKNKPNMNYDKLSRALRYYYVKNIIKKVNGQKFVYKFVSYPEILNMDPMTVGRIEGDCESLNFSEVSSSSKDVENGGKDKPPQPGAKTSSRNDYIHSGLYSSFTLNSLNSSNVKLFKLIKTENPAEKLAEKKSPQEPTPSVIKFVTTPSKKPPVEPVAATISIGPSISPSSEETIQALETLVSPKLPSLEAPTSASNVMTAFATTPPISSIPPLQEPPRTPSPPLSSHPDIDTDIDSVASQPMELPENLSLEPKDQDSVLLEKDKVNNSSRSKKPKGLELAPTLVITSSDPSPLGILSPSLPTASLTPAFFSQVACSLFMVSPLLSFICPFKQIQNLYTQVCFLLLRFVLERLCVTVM
Summary of the method: as §1

[13] = biological target: ETV1 (Homo sapiens, UniProt P50549 1-477)
Summary of the method: as §1

[14] = biological target: T9, ERF (Homo sapiens, UniProt P50548 1-548)
T9 sequence: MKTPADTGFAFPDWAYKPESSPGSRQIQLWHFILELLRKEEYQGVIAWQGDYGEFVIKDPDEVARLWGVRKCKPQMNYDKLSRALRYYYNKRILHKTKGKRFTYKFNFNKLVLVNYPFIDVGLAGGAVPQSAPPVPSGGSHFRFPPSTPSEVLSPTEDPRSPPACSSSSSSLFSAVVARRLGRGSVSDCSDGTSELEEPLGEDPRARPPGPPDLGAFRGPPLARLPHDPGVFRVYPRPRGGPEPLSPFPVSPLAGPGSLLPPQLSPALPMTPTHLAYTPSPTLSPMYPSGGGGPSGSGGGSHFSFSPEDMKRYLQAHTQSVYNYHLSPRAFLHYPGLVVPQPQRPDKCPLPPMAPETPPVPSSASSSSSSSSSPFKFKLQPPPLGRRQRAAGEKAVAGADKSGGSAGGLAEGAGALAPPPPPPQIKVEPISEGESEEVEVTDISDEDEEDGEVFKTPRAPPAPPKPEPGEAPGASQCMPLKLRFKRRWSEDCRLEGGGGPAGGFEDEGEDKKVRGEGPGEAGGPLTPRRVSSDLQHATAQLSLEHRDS
Summary of the method: as §1

[15] = biological target: T10, ETV3L (Homo sapiens, UniProt Q6ZN32 1-361)
T10 sequence: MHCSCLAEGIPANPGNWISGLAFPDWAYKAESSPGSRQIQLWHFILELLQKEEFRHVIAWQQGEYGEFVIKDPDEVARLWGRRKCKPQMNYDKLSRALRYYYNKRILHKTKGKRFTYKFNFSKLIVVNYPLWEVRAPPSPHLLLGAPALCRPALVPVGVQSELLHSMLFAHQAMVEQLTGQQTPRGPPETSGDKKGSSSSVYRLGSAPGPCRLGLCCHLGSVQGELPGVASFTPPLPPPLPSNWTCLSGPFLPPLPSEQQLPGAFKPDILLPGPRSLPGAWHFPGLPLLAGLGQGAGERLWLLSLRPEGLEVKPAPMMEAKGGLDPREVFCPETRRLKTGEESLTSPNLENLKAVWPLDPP
Summary of the method: as §1

[16] = biological target: T11, ETS2 (Homo sapiens, UniProt P15036 1-469)
T11 sequence: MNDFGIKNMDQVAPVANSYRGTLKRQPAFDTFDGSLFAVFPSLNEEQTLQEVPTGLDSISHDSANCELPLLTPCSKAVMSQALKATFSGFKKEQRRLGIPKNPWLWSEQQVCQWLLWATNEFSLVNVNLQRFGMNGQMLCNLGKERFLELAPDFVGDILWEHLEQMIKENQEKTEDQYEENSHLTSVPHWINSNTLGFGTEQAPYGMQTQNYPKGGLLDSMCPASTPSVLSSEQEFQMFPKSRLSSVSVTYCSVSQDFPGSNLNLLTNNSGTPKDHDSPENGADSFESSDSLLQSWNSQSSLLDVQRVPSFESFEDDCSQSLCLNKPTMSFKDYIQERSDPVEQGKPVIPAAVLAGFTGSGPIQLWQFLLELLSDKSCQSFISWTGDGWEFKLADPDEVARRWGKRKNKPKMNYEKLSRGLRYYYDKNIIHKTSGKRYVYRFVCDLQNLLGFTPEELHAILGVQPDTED
Summary of the method: as §1

[17] = biological target: T12, SPDEF (Homo sapiens, UniProt O95238 1-335)
T12 sequence: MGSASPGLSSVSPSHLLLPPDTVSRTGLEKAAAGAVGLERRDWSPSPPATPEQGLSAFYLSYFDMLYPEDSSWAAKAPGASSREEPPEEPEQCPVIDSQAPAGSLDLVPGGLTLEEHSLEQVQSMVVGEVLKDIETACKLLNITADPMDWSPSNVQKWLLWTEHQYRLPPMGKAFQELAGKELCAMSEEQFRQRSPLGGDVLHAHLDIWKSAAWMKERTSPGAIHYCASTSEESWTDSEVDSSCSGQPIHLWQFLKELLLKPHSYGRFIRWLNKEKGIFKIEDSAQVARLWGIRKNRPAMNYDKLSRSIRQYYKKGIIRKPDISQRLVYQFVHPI
Summary of the method: as §1

[18] = biological target: T13, ETV3 (Homo sapiens, UniProt P41162-2 1-143)
T13 sequence: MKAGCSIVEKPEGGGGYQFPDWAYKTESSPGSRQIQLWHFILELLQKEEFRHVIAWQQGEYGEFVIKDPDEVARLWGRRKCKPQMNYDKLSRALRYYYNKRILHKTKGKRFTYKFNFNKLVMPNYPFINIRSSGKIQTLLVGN
Summary of the method: as §1

[19] = biological target: ETV6 (Homo sapiens, UniProt P41212 1-452)
Summary of the method: as §1

ELF4, sequence (Q99607 whole entry): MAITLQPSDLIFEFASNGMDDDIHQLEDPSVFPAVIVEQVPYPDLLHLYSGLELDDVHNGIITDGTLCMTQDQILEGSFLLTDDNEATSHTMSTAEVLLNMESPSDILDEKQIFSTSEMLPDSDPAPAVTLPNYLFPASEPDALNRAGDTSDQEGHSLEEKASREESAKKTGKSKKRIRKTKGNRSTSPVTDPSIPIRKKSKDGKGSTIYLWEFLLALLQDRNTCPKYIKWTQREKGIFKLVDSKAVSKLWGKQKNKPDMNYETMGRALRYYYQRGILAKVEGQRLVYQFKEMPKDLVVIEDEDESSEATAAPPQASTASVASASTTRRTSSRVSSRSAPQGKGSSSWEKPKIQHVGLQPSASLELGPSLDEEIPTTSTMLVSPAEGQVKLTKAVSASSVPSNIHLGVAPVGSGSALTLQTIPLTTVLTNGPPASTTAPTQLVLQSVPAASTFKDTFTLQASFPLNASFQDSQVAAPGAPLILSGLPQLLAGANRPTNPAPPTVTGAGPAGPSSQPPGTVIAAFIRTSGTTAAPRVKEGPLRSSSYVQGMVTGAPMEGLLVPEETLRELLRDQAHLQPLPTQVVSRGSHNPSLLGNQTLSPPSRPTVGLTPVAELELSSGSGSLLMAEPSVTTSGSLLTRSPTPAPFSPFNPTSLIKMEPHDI
ETV5, sequence (P41161 whole entry, the tested form may be a part): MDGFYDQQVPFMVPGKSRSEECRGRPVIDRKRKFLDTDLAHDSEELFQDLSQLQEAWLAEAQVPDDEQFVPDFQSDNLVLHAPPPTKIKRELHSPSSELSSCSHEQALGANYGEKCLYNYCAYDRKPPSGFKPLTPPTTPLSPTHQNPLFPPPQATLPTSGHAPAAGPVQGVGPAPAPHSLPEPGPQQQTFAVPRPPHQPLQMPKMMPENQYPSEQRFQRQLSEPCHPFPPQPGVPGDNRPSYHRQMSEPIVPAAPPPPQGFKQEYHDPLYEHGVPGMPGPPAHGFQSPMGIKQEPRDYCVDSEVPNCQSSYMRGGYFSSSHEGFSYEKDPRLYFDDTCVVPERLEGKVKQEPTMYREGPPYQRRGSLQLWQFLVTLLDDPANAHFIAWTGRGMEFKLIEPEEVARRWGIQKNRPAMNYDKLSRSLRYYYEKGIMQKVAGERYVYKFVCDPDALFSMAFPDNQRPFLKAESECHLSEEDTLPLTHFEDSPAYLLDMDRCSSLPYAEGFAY
ETV6, sequence (P41212 whole entry): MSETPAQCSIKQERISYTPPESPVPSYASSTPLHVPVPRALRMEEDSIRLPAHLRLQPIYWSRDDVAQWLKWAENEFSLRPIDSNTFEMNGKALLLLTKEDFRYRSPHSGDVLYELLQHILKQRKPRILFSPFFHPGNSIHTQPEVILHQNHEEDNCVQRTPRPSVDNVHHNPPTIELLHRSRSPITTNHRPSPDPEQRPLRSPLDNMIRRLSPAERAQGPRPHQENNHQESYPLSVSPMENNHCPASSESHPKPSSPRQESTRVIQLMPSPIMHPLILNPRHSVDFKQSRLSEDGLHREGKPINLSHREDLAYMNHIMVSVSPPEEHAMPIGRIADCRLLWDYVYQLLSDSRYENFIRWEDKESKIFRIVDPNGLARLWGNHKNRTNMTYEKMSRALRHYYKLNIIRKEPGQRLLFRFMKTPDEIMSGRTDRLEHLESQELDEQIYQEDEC
ELF1, sequence (P32519 whole entry): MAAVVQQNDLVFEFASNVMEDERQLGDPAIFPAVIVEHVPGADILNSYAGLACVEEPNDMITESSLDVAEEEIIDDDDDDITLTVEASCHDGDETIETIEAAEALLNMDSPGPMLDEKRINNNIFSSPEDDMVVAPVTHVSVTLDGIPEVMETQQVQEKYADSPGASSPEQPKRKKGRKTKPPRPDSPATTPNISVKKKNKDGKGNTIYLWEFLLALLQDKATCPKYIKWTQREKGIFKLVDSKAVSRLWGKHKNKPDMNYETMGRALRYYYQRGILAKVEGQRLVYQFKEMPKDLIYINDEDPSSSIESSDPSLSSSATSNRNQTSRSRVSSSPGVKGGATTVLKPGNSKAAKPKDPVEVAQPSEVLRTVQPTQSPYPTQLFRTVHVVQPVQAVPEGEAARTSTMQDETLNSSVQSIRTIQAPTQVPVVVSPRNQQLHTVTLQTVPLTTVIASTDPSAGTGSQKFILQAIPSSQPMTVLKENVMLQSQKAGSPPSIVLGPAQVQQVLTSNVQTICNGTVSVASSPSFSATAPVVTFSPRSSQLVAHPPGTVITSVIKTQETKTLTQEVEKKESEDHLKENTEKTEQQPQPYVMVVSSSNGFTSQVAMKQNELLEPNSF
ETV1, sequence (P50549 whole entry): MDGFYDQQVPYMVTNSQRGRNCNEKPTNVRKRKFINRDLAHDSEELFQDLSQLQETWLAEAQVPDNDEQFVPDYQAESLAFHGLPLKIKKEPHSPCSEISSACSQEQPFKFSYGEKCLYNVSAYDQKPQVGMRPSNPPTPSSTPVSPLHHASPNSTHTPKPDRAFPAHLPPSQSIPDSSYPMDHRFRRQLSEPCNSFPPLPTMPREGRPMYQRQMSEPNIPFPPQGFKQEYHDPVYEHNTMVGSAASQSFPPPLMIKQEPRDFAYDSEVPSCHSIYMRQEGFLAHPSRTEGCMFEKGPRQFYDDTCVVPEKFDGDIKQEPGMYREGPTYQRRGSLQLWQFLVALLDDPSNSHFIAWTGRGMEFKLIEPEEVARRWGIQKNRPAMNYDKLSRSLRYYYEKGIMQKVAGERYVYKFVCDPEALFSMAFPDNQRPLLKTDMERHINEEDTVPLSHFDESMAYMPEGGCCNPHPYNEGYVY
SPIB, sequence (Q01892 whole entry): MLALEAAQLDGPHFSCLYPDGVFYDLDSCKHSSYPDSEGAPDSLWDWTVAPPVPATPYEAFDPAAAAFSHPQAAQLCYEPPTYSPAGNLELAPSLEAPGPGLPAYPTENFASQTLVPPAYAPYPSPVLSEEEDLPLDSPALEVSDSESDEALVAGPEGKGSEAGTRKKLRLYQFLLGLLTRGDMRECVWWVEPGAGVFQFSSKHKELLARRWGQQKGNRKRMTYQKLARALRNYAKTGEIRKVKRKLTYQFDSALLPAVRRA

Sequence | binding signal [1] | binding signal [2] | binding signal [3] | binding signal [4] | binding signal [5] | binding signal [6] | binding signal [7] | binding signal [8] | binding signal [9] | binding signal [10] | binding signal [11] | binding signal [12] | binding signal [13] | binding signal [14] | binding signal [15] | binding signal [16] | binding signal [17] | binding signal [18] | binding signal [19]
ACAAGA | 1.03 fold enrichment (6-mer frequency, TF over GST control) | 1.03 fold enrichment (6-mer frequency, TF over GST control) | 1.1 fold enrichment (6-mer frequency, TF over GST control) | 1.02 fold enrichment (6-mer frequency, TF over GST control) | – | – | – | – | – | – | – | – | – | – | – | – | – | – | –
CCCCTA | 1.07 fold enrichment (6-mer frequency, TF over GST control) | 1.2 fold enrichment (6-mer frequency, TF over GST control) | 1.3 fold enrichment (6-mer frequency, TF over GST control) | 1.06 fold enrichment (6-mer frequency, TF over GST control) | 1.07 fold enrichment (6-mer frequency, TF over GST control) | 1.05 fold enrichment (6-mer frequency, TF over GST control) | 1.18 fold enrichment (6-mer frequency, TF over GST control) | 1.17 fold enrichment (6-mer frequency, TF over GST control) | 1.08 fold enrichment (6-mer frequency, TF over GST control) | 1.38 fold enrichment (6-mer frequency, TF over GST control) | 1.13 fold enrichment (6-mer frequency, TF over GST control) | 1.3 fold enrichment (6-mer frequency, TF over GST control) | 1.07 fold enrichment (6-mer frequency, TF over GST control) | 1.04 fold enrichment (6-mer frequency, TF over GST control) | 1.13 fold enrichment (6-mer frequency, TF over GST control) | 1.05 fold enrichment (6-mer frequency, TF over GST control) | 1.07 fold enrichment (6-mer frequency, TF over GST control) | 1.06 fold enrichment (6-mer frequency, TF over GST control) | 1.22 fold enrichment (6-mer frequency, TF over GST control)
